PABP FP inh: PABP-poly(A) binding inhibition | PABP-poly(A) RNA binding, fluorescence polarization | AID 2014 | 1% of 290,000 active | P11940 | calls only at 35 µM;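 further: calls also rest on retests at 20 µM and on dose response follow-up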
PERK inh: human PERK inhibition, primary cell-based screen. Q9NZJ5. inhibition, % at 5.6 µM. 0.17% of 220,000 active. CHO PERK-DD fusion, SEAP luminescence translation reporter. AID 1416;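 active means inhibition above the mean inhibition of all tested compounds plus 3 SD, set separately per screening campaign, cut at about 2.9% in these data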;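 further: PERK kinase domain activated by AP20187 dimerizer at 100 nM; 0% = DMSO with dimerizer and 100% = rapamycin at 8.4 µM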
Target sequence (Q9NZJ5 whole entry, looked up, the tested form may be a part): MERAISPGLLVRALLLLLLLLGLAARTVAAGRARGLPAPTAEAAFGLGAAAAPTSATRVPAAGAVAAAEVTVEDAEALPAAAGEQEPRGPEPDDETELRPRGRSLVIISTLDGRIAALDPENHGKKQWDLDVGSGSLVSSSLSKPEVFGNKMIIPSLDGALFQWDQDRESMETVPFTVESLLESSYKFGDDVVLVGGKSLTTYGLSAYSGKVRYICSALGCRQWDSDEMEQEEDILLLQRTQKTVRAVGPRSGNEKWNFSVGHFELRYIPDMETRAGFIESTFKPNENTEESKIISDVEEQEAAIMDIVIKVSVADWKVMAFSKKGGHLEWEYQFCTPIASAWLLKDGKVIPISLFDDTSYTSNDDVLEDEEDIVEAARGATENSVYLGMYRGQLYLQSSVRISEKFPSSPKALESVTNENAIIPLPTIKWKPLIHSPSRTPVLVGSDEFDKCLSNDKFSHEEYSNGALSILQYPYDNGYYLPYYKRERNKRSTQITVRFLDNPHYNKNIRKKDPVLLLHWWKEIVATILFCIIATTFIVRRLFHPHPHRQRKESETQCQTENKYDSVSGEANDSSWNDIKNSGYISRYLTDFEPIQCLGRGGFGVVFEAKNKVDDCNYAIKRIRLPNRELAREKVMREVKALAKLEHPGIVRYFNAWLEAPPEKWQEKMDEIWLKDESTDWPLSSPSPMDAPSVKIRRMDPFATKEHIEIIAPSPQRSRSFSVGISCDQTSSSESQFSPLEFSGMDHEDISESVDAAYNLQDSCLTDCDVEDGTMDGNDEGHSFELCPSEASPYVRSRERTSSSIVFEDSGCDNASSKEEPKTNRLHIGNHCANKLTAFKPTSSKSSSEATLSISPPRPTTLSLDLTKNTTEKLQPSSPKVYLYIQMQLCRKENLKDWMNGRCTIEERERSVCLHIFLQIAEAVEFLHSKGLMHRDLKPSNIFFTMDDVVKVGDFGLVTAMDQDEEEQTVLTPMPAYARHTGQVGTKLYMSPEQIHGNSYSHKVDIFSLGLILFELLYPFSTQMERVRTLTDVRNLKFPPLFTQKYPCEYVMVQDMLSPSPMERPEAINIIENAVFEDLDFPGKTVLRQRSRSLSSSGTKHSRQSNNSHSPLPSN
eIF4H FP inh: inhibitors of RNA binding by human eIF4H | 0.94% of 290,000 active | Q15056 | eIF4H fluorescence polarization binding assay | AID 2012 | inhibition, % at 35 µM;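 further: calls also rest on retests at 20 µM and on dose response follow-up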
eIF4E-4G inh: inhibitors of eIF4E and eIF4G interaction in translation initiation. P63073+Q04637. TR-FRET eIF4E-eIF4GI(517-606) binding, 2 h. inhibition, % at 21.7 µM. 0.37% of 220,000 active;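 active means inhibition above about 30%, limit read from the data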;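 further: 0% = full FRET control wells and 100% = background wells lacking eIF4GI fragment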
MLLE-PAM2 inh: blocks PAM2 peptide binding to the PABP1 MLLE domain | P11940 | GST-MLLE / FITC-PAM2 fluorescence polarization | inhibition, % at 20 µM | 0.36% of 360,000 active; in the data active means inhibition above about 35%, passing the limit was not always enough;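 further: plate controls were DMSO wells with GST-MLLE for no effect and wells lacking GST-MLLE protein for full effect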
* hit, by the source's call; i = inactive; ? = inconclusive; / = no result given; + = active, no number; [ ] = another dose, or the depositor's remark. Only some compounds are listed: those with a hit (about 1.6% of all), similar ones and a draw of the others. Unless noted, how the calls were made is not given here.

SMILES | PABP FP inh | PERK inh | eIF4H FP inh | eIF4E-4G inh | MLLE-PAM2 inh
O=C(COc1ccccc1)Nc1ccc2oc(=O)ccc2c1 | i | / | -13 | / | 3
CC[n+]1ccc(/C=C2\Sc3ccccc3N2CCCS(=O)(=O)[O-])c2ccccc21 | + | 0 | 0 | 23 | -143
C/C=C\C=C/C(=O)Nc1cccc(C2=NOC3(C2)C[C@@H](C(N)=O)N(C(=O)/C=C/CC)C3)c1 (some centres undefined) | i | / | -5 | 75* | 23
Fc1cccc(F)c1/C=C/c1ccc2ccccc2n1 | i | 0 | -9 | 4 | 9
CCOC(=O)/C=C1\SCC(=O)N1CC(=O)NC1CCCCC1 | i | 0 | 4 | 2 | -1
COc1ccc(OC)c2sc(N(CCCN(C)C)C(=O)CCS(=O)(=O)c3ccccc3)nc12 | / | / | / | / | 43*
O=C(CSc1ccc(-c2ccco2)nn1)N1CCCCC1 | + | 0 | 95 | -1 | 28
CCc1nc(SCC(=O)c2ccc3c(c2)OCCO3)c2ccccc2n1 | i | -1 | -11 | 4 | 26
COc1cc2c(cc1CN1CCN(C(=O)c3cc(OC)c(OC)c(OC)c3)CC1)OCO2 | i | / | 7 | / | 1
CCOC(=O)c1ccc(N2N=C(C)/C(=C/C=C/c3ccco3)C2=O)cc1 | + | 0 | ? | 0 | 5
C[C@H](CO)N1C[C@H](C)[C@@H](CN(C)Cc2ccccc2C(=O)O)OCc2cnnn2CCCC1=O | / | / | / | / | -4
c1ccc(NC2=NCCCCS2)cc1 | i | 0 | 108* | -4 | -6
NCC1C2CCC(O2)C1CO (centres undefined) | / | / | / | / | -4
Cc1nc2ccccc2cc1C(=O)N/N=C/c1ccco1 | i | 1 | 87* | 15 | -4
CCN(C(=O)CSc1nc(N)cc(=O)[nH]1)c1c(N)n(Cc2ccccc2)c(=O)[nH]c1=O | / | / | / | / | 11
S=c1[nH]nc(-c2cc(-c3ccccc3)n[nH]2)n1/N=C/C=C/c1ccco1 | + | 1 | 102* | 5 | 3
Cc1cccc2cc(C3CC(c4ccco4)=NN3C(=O)CCC(=O)O)c(Cl)nc12 (centres undefined) | i | 0 | 56* | 1 | -9
Cc1ccc(C(=O)Nc2nc(-c3ccco3)c(-c3ccco3)s2)o1 | / | / | / | / | -17
COC(=O)c1c(C)cc(OC(C)=O)c(C)c1OC(C)=O | i | 2 | -7 | 33* | -9
O=C(NCCO)c1ccc2nc(-c3ccco3)c(-c3ccco3)nc2c1 | + | 1 | 87* | 6 | 40*
CCN(CC)S(=O)(=O)c1ccc(NC(=O)c2cc(C(=O)OC)cc([N+](=O)[O-])c2)cc1 | i | 0 | 8 | 33* | 1
CC1(C)Oc2ccc3ccc(=O)oc3c2[C@H](O)[C@H]1O | / | / | / | / | 1
CSc1nsc(SCC(=O)NCc2ccccc2)n1 | i | / | 5 | / | 40*
O=C(CCN1C(=O)C2C3C=CC(C3)C2C1=O)Nc1ccccn1 (centres undefined) | i | 0 | 2 | 47* | 8
O=C(O)C1Cc2ccccc2CN1S(=O)(=O)/C=C/c1ccccc1 (centres undefined) | i | 0 | -4 | 2 | 7
SMILES | PABP FP inh | PERK inh | eIF4H FP inh | eIF4E-4G inh | MLLE-PAM2 inh
CCOC(=O)c1ccc(Nc2nc(C)nc3c2nnn3Cc2ccccc2)cc1 | i | / | -13 | / | 4
Cc1ccc(-n2cccc2/C=C2\C(=N)N3N=C(c4ccco4)SC3=NC2=O)cc1 | i | 0 | 81 | 56* | -27
O=C(O)CCC(C(=O)O)n1c(O)c(C2=c3ccccc3=NC2=O)sc1=S (centres undefined) | i | 0 | -3 | -8 | 40*
CN(c1ccccc1C(=O)NCc1ccco1)S(C)(=O)=O | + | 0 | 55* | -2 | 11
C/C(=N\NC(=O)C1COc2ccccc2O1)c1ccc(Cl)s1 (centres undefined) | i | 1 | -5 | 0 | -4
O=C(CSc1ccsc1[N+](=O)[O-])N1CCN(c2ccc(Cl)cc2)CC1 | + | 0 | 77* | 17 | 3
COC1(OC)N=C(N)C2(C#N)C(c3ccccc3)NC(C)=CC12C#N (centres undefined) | i | 0 | -10 | 3 | -4
COC(=O)C1=C(C)N(c2ccc(OC)c(OC)c2)C(=O)/C1=C\c1cccs1 | i | 1 | 0 | 0 | -16
O=c1[nH]c(=S)[nH]c2c1CN(Cc1ccc(F)cc1)CC2 | / | / | / | / | 39*
COc1cc(COc2ccc3c(C)c(CC(=O)O)c(=O)oc3c2C)cc(OC)c1OC | i | / | -9 | / | -10
CSc1nsc(SCC(=O)Nc2ccc3c(c2)OCCO3)n1 | i | 3.1* | -20 | 3 | 28
O=C(CCCCl)Oc1ccc2cc(-c3ccc4ccccc4n3)c(=O)oc2c1 | i | 1 | 52* | 0 | 16
COC(=O)c1cc2c(-c3ccccc3)cc3ccccn3c-2c1C(=O)OC | + | -1 | ? | -27 | 35
COc1ccc(C(=O)CSc2ccc(-c3ccco3)nn2)cc1 | i | 0 | 86 | 2 | 18
COc1cc(/C=N/Nc2nn3cnnc3c3ccccc23)ccc1O | i | 0 | 3 | -4 | -3
COc1cccc(/C=N/NC(=S)Nc2cccnc2)c1 | ? | 0 | -10 | 0 | 32
NS(=O)(=O)c1ccc2c(c1)C1C=CCC1C(C1CC=CCC1)N2 (centres undefined) | + | 0 | 53* | 12 | 0
COc1ccc(/C=C/C(=O)N[C@@H](C)C(=O)O)cc1 | i | 3.4* | -4 | 6 | 3
CC(C)(C)[C@H]1COC(=O)CCCC/C=C\C[C@H](CC(=O)NCCO)C(=O)N1 | / | / | / | / | -8
C=CCN(c1ccc(F)cc1)S(=O)(=O)c1cc(C(=O)OCC(=O)N(C)C2CCS(=O)(=O)C2)ccc1Cl (centres undefined) | i | -1 | -5 | -5 | 19
CCN1CC2=C(OC(N)=C(C#N)C2c2cccs2)/C(=C/c2cccs2)C1 (centres undefined) | ? | -1 | ? | 1 | -31
CCCCn1c(=NC(=O)c2ccc3c(c2)OCO3)c(C#N)cc2c(=O)n3cccc(C)c3nc21 | + | 1 | 81* | -21 | -30
COc1ccc(C(C)=O)cc1CSc1nc2cc(Cl)ccc2o1 | + | 1 | 65* | -4 | -12
CCCCCn1c(=O)[nH]c2cc(C(=O)NCc3ccc4c(c3)OCO4)ccc2c1=O | i | 0 | -11 | -1 | 3
COc1ccc(OC)c(Nc2nc(=O)c3cccnc3s2)c1 | i | 0 | 9 | 32* | 23
Cc1cc(C(=O)O)ccc1-c1ccc(/C=C2\NC(=O)N(Cc3ccccc3Cl)C2=O)o1 | i | 1 | 86 | 5 | 14
CCCCCCCc1c(C)nc(N2CCOCC2)[nH]c1=O | i | 0 | -1 | 4 | -9
Cc1cc2cc(CNC(=O)c3ccc(Br)o3)ccc2[nH]1 | i | / | 9 | -15 | 57*
O=C(NNC(=O)c1ccccc1)C(=O)N1CCCCC1 | i | 3.1* | 1 | 1 | -10
O=C(O)c1ccc(-n2cccc2/C=C2/NC(=O)N(c3ccccc3)C2=O)cc1 | + | 0 | 97* | 26 | -41
